Only some compounds are listed: those with a hit (about 4.5% of all), similar ones and a draw of the others.
GDH-TPI counter: counter-screen for M. tuberculosis FBA inhibitors: GDH-TPI coupled enzymes; GDH-TPI coupled enzyme counterscreen, NADH absorbance; inhibition, % at 4.8 µM; 360,000 compounds, 1.2% hits; AID 588335; in the data active = inhibition above about 30%;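 note: 0% = DMSO wells and 100% = wells lacking the enzyme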
BJeLR lethal: BJeLR cell viability loss; inhibition, % (concentration not given with the values); BJeLR (HRASV12) viability, CellTiter-Glo ATP luminescence, 48 h; 300,000 compounds, 0.17% hits; in the data active = inhibition above about 50%
PrPC TRFRET: inhibitors of human cell surface prion protein PrPC; TR-FRET read-out; P04156; inhibition, % at 13.8 µM; 370,000 compounds, 0.43% hits; in the data active = inhibition above about 24%; note: 0% = median of the test wells and 100% = reference compound wells
PfHsp40 yeast: rescue of PfHsp40-mediated yeast toxicity. growth rescue, % at 12.5 µM. AID 504582. 340,000 compounds, 0.68% hits. S. cerevisiae expressing PfHsp40, growth rescue, ATP luminescence; in the data active = growth rescue above about 28%, passing the limit was not always enough;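 note: yeast W303a lacking pdr1 and pdr3 grown in galactose medium; growth measured after three days at 30 °C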
Mtb FBA inh: Mtb fructose-bisphosphate aldolase inhibition. inhibition, % at 1 µM. P9WQA3. purified M. tuberculosis FBA, fluorescence read-out. AID 588726. 360,000 compounds, 2.3% hits; in the data active = inhibition above about 27%;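 note: 0% = vehicle and 100% = reference inhibitor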
Target sequence (P9WQA3 whole entry, looked up): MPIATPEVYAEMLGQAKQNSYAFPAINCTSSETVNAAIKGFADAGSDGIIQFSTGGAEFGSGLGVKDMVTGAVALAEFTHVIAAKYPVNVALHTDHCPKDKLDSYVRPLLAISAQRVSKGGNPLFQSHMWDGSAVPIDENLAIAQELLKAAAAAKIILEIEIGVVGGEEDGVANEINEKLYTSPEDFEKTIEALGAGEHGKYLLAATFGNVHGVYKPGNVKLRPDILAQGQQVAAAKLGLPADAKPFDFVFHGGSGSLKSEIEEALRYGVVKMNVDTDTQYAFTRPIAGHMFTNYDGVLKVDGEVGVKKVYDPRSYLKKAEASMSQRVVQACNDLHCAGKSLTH
PrP 5UTR inh: suppresses PrP 5' UTR mRNA reporter expression; cell-based PrP 5' UTR mRNA reporter, plate reader; inhibition, % (concentration not given with the values); 340,000 compounds, 0.35% hits; AID 488862; in the data active = inhibition above about 52%; note: 0 = median of the neutral control wells
PrPC confirm: confirmation of inhibitors of cell surface human prion protein; shares compounds with PrPC TRFRET; cell surface PrPC level, TR-FRET; inhibition, % at 13.8 µM; 1,500 compounds, 65% hits; in the data active = inhibition above about 25%
LD9 tox: counter-screen for PrPc inhibitors: cytotoxicity in LD9 cells; shares compounds with PrPC TRFRET; luminescence viability; inhibition, % at 13.8 µM; 1,500 compounds, 29% hits; in the data active = inhibition above about 9.5%
The depositor's hits bear a star; nt = not tested or not shown; ! = not active in a repeat.

SMILES	GDH-TPI counter	BJeLR lethal	PrPC TRFRET	PfHsp40 yeast	Mtb FBA inh	PrP 5UTR inh	PrPC confirm	LD9 tox
CCCCCCCCCCCCCCCC[N+](C)(C)CC	8	-5	26*	5	0	-20	36*	14*
Cc1c(C(=O)NCc2cccnc2)sc2nc(-c3ccccc3)cn12	5	-14	28*	-1	-3	-18	12	-6
COc1ccc(C(=O)NCCSc2ccc(C)cc2)cc1	-7	-2	57*	2	0	-15	-4	-6
COc1cc2nc(C3CCC3)n(NC(=O)c3ccco3)c(=O)c2cc1OC	-3	35	41*	0	2	-2	37*	-5
CC(C)=CCC[C@@]1(C(=O)O)[C@H]2CC=C(CO)[C@@H]1CC/C(C)=C/CC/C(C)=C/C2	nt	nt	24*	nt	nt	nt	27*	12*
Cc1ccc(CN2CCCCC(NC(=O)c3ccc4ccccc4c3)C2=O)cc1 (stereo not given)	nt	nt	9	nt	nt	nt	nt	nt
COc1ccc(S(=O)(=O)N2CCOC23CCN(C(=O)c2ccc(Cl)cc2Cl)CC3)cc1	-6	11	53*	2	-3	-16	47*	2
COc1cc2c(cc1CN1CCN(C(=O)c3cc(OC)c(OC)c(OC)c3)CC1)OCO2	-3	-4	-5	-1	4	-106	nt	nt
CN(CCc1ccccc1)C(c1cc2ccccc2o1)c1nnnn1C(C)(C)C (stereo not given)	nt	nt	-2	nt	nt	nt	nt	nt
COc1ccc(/C(O)=C2/C(=O)C(=O)N(c3ccccn3)C2c2ccc(OC)c(OC)c2)cc1 (stereo not given)	11	1	-3	1	1	-20	nt	nt
CC(=O)Nc1ccc2[nH]c(C)c(CC=C(Cl)Cl)c(=O)c2c1	6	-3	37*	0	14	-9	54*	-3
COCCCNC(=O)C[C@H]1C[C@@]2(C(=O)OC)C(=C[C@H](C(C)C)O[C@@H]2C2CC2)N(CCC2=CCCCC2)C1=O	nt	nt	0	nt	nt	nt	nt	nt
Cc1onc(-c2ccccc2Cl)c1C(=O)Nc1nnc(-c2ccc(F)cc2)s1	19	15	3	-1	16	-23	nt	nt
c1cnc2c(c1)ccc1cccnc12	1	56*!	25*	57*	3	2	25*	14*!
N#Cc1ccccc1NC(=O)CSc1nnc(-c2ccc(F)cc2)n1-c1ccccc1	7	-3	38*	0	0	-2	29*	2
CC(=O)Nc1ccc2oc(-c3ccccc3Br)nc2c1	4	-7	2	0	20	-65	nt	nt
Cc1ccccc1NC(=O)Nc1ccc(C(F)(F)F)cc1	-2	0	30*	-1	4	-70	17	9
COc1cccc(NC2c3ccccc3C(=O)N2Cc2ccccc2Cl)c1 (stereo not given)	1	4	29*	0	-7	-5	7	-4
CC(=O)Nc1sc2c(c1-c1nc3ccccc3s1)CN(C(C)C)CC2	16	nt	38*	-1	5	31	10	26*
COC(=O)[C@]1(Cc2ccccc2)N[C@H](c2ccc(-c3ccc(F)cc3)cc2)[C@@H]2C(=O)N(C)C(=O)[C@@H]21	5	-3	-3	4	14	-29	nt	nt
CN(c1ccc(Cl)cc1)c1cc(=O)n(C)c2ccccc12	18	6	25*	1	7	1	20	1
OC1(Cc2ccccc2)CCN(c2ncnc3sccc23)CC1	nt	nt	20	nt	nt	nt	nt	nt
CN(C)c1ccc(CC(=O)N2CCCC(c3cc(C(=O)Nc4ccc(F)c(Cl)c4)no3)C2)cc1 (stereo not given)	5	nt	27*	nt	-1	nt	19	9
COc1ccc2[nH]c(C(=O)Nc3ccc(C)c(F)c3)cc2c1	6	-6	39*	1	4	-38	99*	5
COc1ccccc1NC(=O)C(Sc1ccccc1)c1ccccc1 (stereo not given)	2	0	-7	1	6	2	nt	nt
CCCCCCCCN1C(=O)[C@@H](CC(=O)NCCCOC)C[C@@]2(C(=O)OC)C1=C[C@H](C(C)C)O[C@@H]2C1CC1	nt	nt	5	nt	nt	nt	nt	nt
O=C(Cc1ccccc1)NNc1ccc2ccccc2c1	2	13	30*	0	3	-32	13	0
Cc1ccc(/C=N/Nc2nc3ccccc3[nH]2)s1	39*	-5	27*	-1	1	-83	10	5
